Screens as filed in PubChem.
The list is not random: actives were taken first. Their share in the collection is about 19%.
uPA surface inh: cell surface uPA generation inhibition | cell surface uPA generation assay, qHTS | Potency, µM (series often up to 38.3 µM), for the others: at the top dose activity change, negative = inhibition, hits mostly inhibitors | actives 0.31% (n = 330,000); active = well fitted inhibition curve with a large enough effect; inconclusive = small, poorly fitted or top-dose-only effect; inactive = no such curve, though single readings can be large or run the other way; tested in mouse RAW 264.7 cells; note: potency is the fitted concentration of half-maximal effect; nearly all actives have a fitted effect of over 55% in size
DT40 TDP1 no CPT: qHTS for Inhibitors of human tyrosyl-DNA phosphodiesterase 1 (TDP1): qHTS in cells in absence of CPT; actives 15% (n = 420,000); Potency, µM (top dose mostly 46.2 µM), without a hit: at the top dose activity change, negative = growth inhibition, hits mostly inhibitors; DT40 Tdp1-/- hTDP1 cells, no CPT, ATP luminescence, 48 h; note: potency is the fitted concentration of half-maximal effect; nearly all actives have a fitted effect of over 55% in size
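Chicken DT40 Tdp1-/- cells stably complemented with human TDP1 were seeded at 400 cells/well with DMSO in place of 20 nM camptothecin. After compound pinning, cells grew at least 48 hr at 37 °C; viability read by CellTiter-Glo luminescence.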
HT1080 IDH1KD tx: kills HT-1080 cells with IDH1 knockdown; HT-1080 IDH1 knockdown viability, ATP luminescence, 48 h; Potency, µM (highest dose often 46.1 µM), for inactives: top-dose activity, negative = toxicity, usual class: cytotoxic; actives 2% (n = 360,000);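 note: potency is the fitted concentration of half-maximal effect; 0% = DMSO wells and -100% = cell-free medium wells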
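Knockdown cells (IDH1KD HT-1080) received compounds 2 h after plating at 750 cells/well and were kept 48 h at 37 °C in 5% FBS RPMI. A CellTiter-Glo luminescence read gave % activity for curve fitting.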
HT1080NT lethal: kills 2HG-producing HT-1080-NT fibrosarcoma cells; HT-1080-NT fibrosarcoma viability, CellTiter-Glo ATP luminescence, 48 h; Potency, µM (doses to about 46.1 µM), for inactives: top-dose activity, negative = less viability, most hits filed as cytotoxic; actives 1.6% (n = 360,000); AID 686970;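 note: NT is the 2HG producing partner of a matched IDH1 knockdown line; potency is the fitted concentration of half-maximal effect; 0% = DMSO-treated cells and -100% = media-only wells without cells; nearly all actives have a fitted effect of over 55% in size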
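Luminescent CellTiter-Glo readout after 48 hours of compound exposure at 37 degrees C defined viability of HT-1080-NT cells. Activity was normalized to DMSO wells and cell-free media wells; concentration-response curves were fitted and assigned curve classes.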
IL-1B inflam inh: inhibitors of inflammasome signaling (IL-1 beta secretion) | activity change, % at 57.5 µM | actives 4.7% (n = 360,000) | THP-1 LPS/ATP IL-1B secretion, AlphaLISA, 16 h; hits give low values; in the data active = activity change below about -50%; inconclusive = mostly about -30% to -49%
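THP-1 cells pretreated 1 hr with compounds (up to 57.5 uM final), then stimulated with LPS (250 ng/mL final) plus ATP (1.25 mM final); secreted IL-1B measured by AlphaLISA after 16 hr, decreased signal indicating inhibition.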
TDP1 cell CPT: growth inhibition of DT40 Tdp1-/-;hTDP1 cells with camptothecin (screen for TDP1 inhibitors); chicken DT40 Tdp1-/-;hTDP1 cells + 20 nM CPT, ATP luminescence, 48 h; Potency, µM (titrated, usually from 46.2 µM), without a hit: at the top dose activity change, negative = growth inhibition, usual class: inhibitors; actives 12% (n = 420,000); note: potency is the fitted concentration of half-maximal effect; nearly all actives have a fitted effect of over 55% in size
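Chicken DT40 Tdp1-/- cells complemented with human TDP1, 400 cells/well, exposed to compounds plus 20 nM camptothecin for at least 48 h at 37 C; viability read as ATP content by CellTiter-Glo luminescence.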
The depositor's hits bear a star; [ ] = remark or other dose. Unless noted, calls come from the whole dose curve; as a rule, active = well fitted curve in the direction sought with a large enough effect; inconclusive = small, poorly fitted or top-dose-only effect, or another doubt; inactive = no such curve, though single readings can be large; an effect the other way counts as inactive or inconclusive. Unless noted, % is set by controls: 0 for no effect and ±100 for the full control effect.

For CCN(CC)c1nc(C(N)=O)cc(-c2ccccc2)n1 the results were uPA surface inh 3%, DT40 TDP1 no CPT -19%, HT1080 IDH1KD tx inconclusive, HT1080NT lethal -24%, IL-1B inflam inh -73* and TDP1 cell CPT -5%.
For O=C(c1cc([N+](=O)[O-])ccc1Cl)N1CCc2ccccc21 the results were uPA surface inh -6%, DT40 TDP1 no CPT -28%, HT1080 IDH1KD tx -16%, HT1080NT lethal -4%, IL-1B inflam inh -18 and TDP1 cell CPT -22%.
COc1ccc(-c2nc3ccc(NS(=O)(=O)c4ccc(C)cc4)cc3o2)cc1 was read as DT40 TDP1 no CPT 10µM* and TDP1 cell CPT inconclusive.
O=C(C1CN(C(=O)c2cc3ccccc3o2)c2ccccc2O1)N1CCCCC1 (configuration not stated) was read as DT40 TDP1 no CPT inconclusive, HT1080 IDH1KD tx -10%, HT1080NT lethal -8%, IL-1B inflam inh -18 and TDP1 cell CPT inconclusive.
CCc1nnc2c(NCc3ccccc3OC)nc3ccccc3n12 was read as DT40 TDP1 no CPT -7% and TDP1 cell CPT -29%.
Screening CCOC(=O)c1c(NC(C)=O)c2c3c(sc2n1Cc1nc(-c2cccc(C)c2)oc1C)CCCC3 returned DT40 TDP1 no CPT inconclusive and TDP1 cell CPT 3.7µM*.
For CCOc1ccc2[nH]c3c(N4CCN(c5ccccn5)CC4)ncnc3c2c1 the results were DT40 TDP1 no CPT 16µM*, HT1080 IDH1KD tx inconclusive, HT1080NT lethal inconclusive, IL-1B inflam inh -77* and TDP1 cell CPT 8.9µM*.
For COc1ccc(NC(=O)c2cc3ccccn3n2)cc1 the results were uPA surface inh 4.5µM*, DT40 TDP1 no CPT -6%, HT1080 IDH1KD tx -15%, HT1080NT lethal -6%, IL-1B inflam inh 13 and TDP1 cell CPT -13%.
Screening CC(C)CN1CC2(CCN(C(=O)c3cnccn3)CC2)C1 returned DT40 TDP1 no CPT 3% and TDP1 cell CPT 14%.
Cn1c(=O)c2[nH]c(Cc3cccc4ccccc34)nc2n(C)c1=O was read as uPA surface inh 1%, DT40 TDP1 no CPT 16µM*, HT1080 IDH1KD tx 2%, HT1080NT lethal 3%, IL-1B inflam inh 19 and TDP1 cell CPT inconclusive.
`O=C(NCc1ccccn1)c1cccs1` gave DT40 TDP1 no CPT 1%, HT1080 IDH1KD tx -7%, HT1080NT lethal -2%, IL-1B inflam inh 18 and TDP1 cell CPT 1%.
`CCCCC/C=C\C\C=C/C=C/C=C/[C@@H](SCC(NC(C)=O)C(=O)O)[C@@H](O)CCCC(=O)O` (some centres not stated) gave DT40 TDP1 no CPT 0%[0.628 µM] and TDP1 cell CPT -26%[0.628 µM].
For COc1ccc(Cn2c(SCc3ccc(C(=O)NCc4cccs4)cc3)nc3cccnc32)cc1 the results were DT40 TDP1 no CPT -79% and TDP1 cell CPT inconclusive.
Cc1nc(-c2ccc(NC(=O)c3ccco3)cc2)cs1 was read as uPA surface inh inconclusive, DT40 TDP1 no CPT inconclusive, HT1080 IDH1KD tx inconclusive, HT1080NT lethal inconclusive, IL-1B inflam inh -11 and TDP1 cell CPT 13µM*.
`O=C(CCN1C(=O)c2ccccc2C1=O)NCc1ccc(Cl)cc1` gave uPA surface inh 6%, DT40 TDP1 no CPT 4%, HT1080 IDH1KD tx 10%, HT1080NT lethal 18%, IL-1B inflam inh -17 and TDP1 cell CPT 9%.
For CCN(CC(=O)NCc1cccs1)C(=O)c1cccc(Cl)c1 the results were uPA surface inh inconclusive, DT40 TDP1 no CPT 1%, HT1080 IDH1KD tx -7%, HT1080NT lethal 3%, IL-1B inflam inh -14 and TDP1 cell CPT -13%.
